# Data published in PubChem BioAssay (NCATS).
# Records with an inconclusive call do not appear. Where a call stands in place of a potency, no number is given. Calls of active or inactive are those of the source. Calls follow the shape of the dose curve; as a rule, active = well fitted inhibition curve with a large enough effect; inconclusive = small, poorly fitted or top-dose-only effect; inactive = flat fitted curve, though single readings scatter.
# Key:
# Assay in all cases: qHTS profiling for inhibitors of Plasmodium falciparum proliferation (AID 504749); also: nearly all actives have a fitted effect of over 60% in size
# Settings in all cases: P. falciparum in erythrocytes, SYBR Green DNA, 72 h; series mostly up to 28.7 µM
# P94_40 = system: P94_40
# Method in brief: (§1)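 SYBR Green fluorescence (ex 485 nm, em 535 nm) reports parasite DNA after 72 h compound exposure of infected red cells at 0.3% parasitemia, 2.5% hematocrit; signal normalized to 0.29 uM artemisinin and vehicle wells.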
# PAD = system: PAD
# Method in brief: as §1
# PC15 = system: PC15
# Method in brief: as §1
# PC26 = system: PC26
# Method in brief: as §1
# PC49 = system: PC49
# Method in brief: as §1
# SC27B = system: SC27B
# Method in brief: as §1
# TAB109 = system: TAB109
# Method in brief: as §1
# TAB113 = system: TAB113
# Method in brief: as §1
# TAB165 = system: TAB165
# Method in brief: as §1
# W2 = system: W2
# Method in brief: as §1
# Potency is read from the fitted curve at half-maximal effect.
SMILES,Potency (P94_40),Potency (PAD),Potency (PC15),Potency (PC26),Potency (PC49),Potency (SC27B),Potency (TAB109),Potency (TAB113),Potency (TAB165),Potency (W2)
C[C@](N)(Cc1ccc(O)cc1)C(=O)O,inactive,inactive,inactive,inactive,inactive,inactive,inactive,inactive,inactive,inactive
N[C@@H](CSCCCO)C(=O)O,inactive,inactive,inactive,inactive,inactive,inactive,inactive,inactive,inactive,inactive
Nc1ccc(S(=O)(=O)Nc2nccs2)cc1,inactive,inactive,inactive,inactive,inactive,inactive,inactive,inactive,inactive,inactive
NC(=O)NNc1ccccc1,inactive,inactive,inactive,inactive,inactive,inactive,inactive,inactive,inactive,inactive
CC1=C(CC(=O)O)c2cc(F)ccc2/C1=C\c1ccc(S(C)=O)cc1 (stereo not drawn),inactive,inactive,inactive,inactive,inactive,inactive,inactive,inactive,inactive,–
CCOC(=O)[C@H](CCc1ccccc1)N[C@@H](C)C(=O)N1C(=O)N(C)C[C@H]1C(=O)O,inactive,inactive,inactive,inactive,inactive,inactive,inactive,inactive,inactive,inactive
COc1ccc(Cl)cc1C(=O)NCCc1ccc(S(=O)(=O)NC(=O)NC2CCCCC2)cc1,inactive,inactive,inactive,inactive,inactive,inactive,inactive,inactive,inactive,–
C[C@H](N)[C@H](O)c1cccc(O)c1,inactive,inactive,inactive,inactive,inactive,inactive,inactive,inactive,inactive,inactive
O=C1O[C@H]([C@@H](O)CO)C(O)=C1O,inactive,inactive,inactive,inactive,inactive,inactive,inactive,inactive,inactive,inactive
Cc1cccc(C)c1NC(=O)CN(CC(=O)O)CC(=O)O,inactive,inactive,inactive,inactive,inactive,inactive,inactive,inactive,inactive,–
O=C(O)COc1nn(Cc2ccccc2)c2ccccc12,inactive,inactive,inactive,inactive,inactive,inactive,inactive,inactive,inactive,–
Cc1c(Cl)cccc1Nc1ccccc1C(=O)O,inactive,inactive,inactive,inactive,inactive,inactive,inactive,inactive,inactive,9530 nM (active)
Cc1ccc(C(C)C)cc2c(C)ccc1-2,inactive,inactive,inactive,inactive,inactive,inactive,inactive,inactive,inactive,–
O=S(=O)(O)NC1CCCCC1,inactive,inactive,inactive,inactive,inactive,inactive,inactive,inactive,inactive,–
CC(=O)CCC(=O)O,inactive,inactive,inactive,inactive,inactive,inactive,inactive,inactive,inactive,inactive
CC(C)(C)NCC(O)COc1ccc(NC(=O)NC2CCCCC2)cc1 (stereo not drawn),inactive,inactive,inactive,inactive,inactive,inactive,inactive,inactive,inactive,inactive
C#CCN(C)Cc1ccccc1,inactive,inactive,inactive,inactive,inactive,inactive,inactive,inactive,inactive,inactive
CCCCOC(=O)c1ccc(O)cc1,inactive,inactive,inactive,inactive,inactive,inactive,inactive,inactive,inactive,–
O=C(O)[C@@H]1CSCN1,inactive,inactive,inactive,inactive,inactive,inactive,inactive,inactive,inactive,–
COc1ccccc1O,inactive,inactive,inactive,inactive,inactive,inactive,inactive,inactive,inactive,inactive
CCCn1cnc2c1c(=O)n(CCCCC(C)=O)c(=O)n2C,inactive,inactive,inactive,inactive,inactive,inactive,inactive,inactive,inactive,15100 nM (active)
CCCCOc1cc(C(=O)OCCN(CC)CC)ccc1N,inactive,inactive,inactive,inactive,inactive,inactive,inactive,inactive,inactive,inactive
CCN(CC)CCSC(=O)C(c1ccccc1)c1ccccc1,inactive,inactive,inactive,inactive,inactive,inactive,inactive,inactive,inactive,–
NCC(=O)CCC(=O)O,inactive,inactive,inactive,inactive,inactive,inactive,inactive,inactive,inactive,–

SMILES,Potency (P94_40),Potency (PAD),Potency (PC15),Potency (PC26),Potency (PC49),Potency (SC27B),Potency (TAB109),Potency (TAB113),Potency (TAB165),Potency (W2)
COc1cc(C)c(Cc2cnc(N)nc2N)cc1OC,inactive,inactive,inactive,inactive,inactive,inactive,inactive,inactive,inactive,–
CC1(C)CO[C@@H](CC(=O)O)CN1,inactive,inactive,inactive,inactive,inactive,inactive,inactive,inactive,inactive,inactive
CCOc1ccc2ccccc2c1C(=O)N[C@@H]1C(=O)N2[C@@H]1SC(C)(C)[C@@H]2C(=O)O,inactive,inactive,inactive,inactive,inactive,inactive,inactive,inactive,inactive,–
NC(=O)NC(=O)Cc1ccccc1,inactive,inactive,inactive,inactive,inactive,inactive,inactive,inactive,inactive,inactive
CCCCN(CCCC)CCCOC(=O)c1ccc(N)cc1,inactive,inactive,inactive,inactive,inactive,inactive,inactive,inactive,inactive,–
O=c1cc[nH]c(=S)[nH]1,inactive,inactive,inactive,inactive,inactive,inactive,inactive,inactive,inactive,inactive
Cc1cc(C(C#N)c2ccc(Cl)cc2)c(Cl)cc1NC(=O)c1cc(I)cc(I)c1O (stereo not drawn),inactive,inactive,inactive,inactive,inactive,inactive,inactive,inactive,inactive,–
CC(=O)NC(Cc1ccccc1)C(=O)O (stereo not drawn),inactive,inactive,inactive,inactive,inactive,inactive,inactive,inactive,inactive,–
COc1ccc(S(=O)(=O)Nc2nnc(CC(C)C)s2)cc1,inactive,inactive,inactive,inactive,inactive,inactive,inactive,inactive,inactive,inactive
O=S(=O)(O)c1cc(I)c(O)c2ncccc12,inactive,inactive,inactive,inactive,inactive,inactive,inactive,inactive,inactive,inactive
O=C(Oc1ccccc1C(=O)O)c1ccccc1O,inactive,inactive,inactive,inactive,inactive,inactive,inactive,inactive,inactive,inactive
CCOC(=O)c1ccc(O)cc1,inactive,inactive,inactive,inactive,inactive,inactive,inactive,inactive,inactive,inactive
CCCCN1CCCC[C@H]1C(=O)Nc1c(C)cccc1C,inactive,inactive,inactive,inactive,inactive,inactive,inactive,inactive,inactive,6750 nM (active)
NCCNCCNCCNCCN,inactive,inactive,inactive,inactive,inactive,inactive,inactive,inactive,inactive,inactive
Nc1ccc(S(=O)(=O)Nc2ccccc2)cc1,inactive,inactive,inactive,inactive,inactive,inactive,inactive,inactive,inactive,inactive
CCN(CC)CCNC(=O)c1cc(Cl)c(N)cc1OC,inactive,inactive,inactive,inactive,inactive,inactive,inactive,inactive,inactive,inactive
O=c1cc(CO)occ1O,inactive,inactive,inactive,inactive,inactive,inactive,inactive,inactive,inactive,inactive
C[C@@H]1CN(c2c(F)c(F)c3c(=O)c(C(=O)O)cn(C4CC4)c3c2F)C[C@H](C)N1,inactive,inactive,inactive,inactive,inactive,inactive,inactive,inactive,inactive,inactive
CC(CN1c2ccccc2Sc2ccccc21)N(C)C (stereo not drawn),inactive,inactive,inactive,inactive,inactive,–,inactive,inactive,inactive,–
O=Cc1ccccc1C=O,inactive,inactive,inactive,inactive,inactive,inactive,inactive,inactive,inactive,inactive
C[C@H]1O[C@@H](n2cc(F)c(=O)[nH]c2=O)[C@H](O)[C@@H]1O,inactive,inactive,inactive,inactive,inactive,inactive,inactive,inactive,inactive,inactive
O=C(O)c1ccccc1-c1ccc(C(F)(F)F)cc1,inactive,inactive,inactive,inactive,inactive,inactive,inactive,inactive,inactive,inactive
Cc1cc(N)c2ccccc2[n+]1CCCCCCCCCC[n+]1c(C)cc(N)c2ccccc21,7080 nM (active),2240 nM (active),282 nM (active),510 nM (active),126 nM (active),0.0316 nM (active),4470 nM (active),126 nM (active),100 nM (active),102 nM (active)
